This is part of a sample that, as a whole, favours compounds with a hit. Of some 83,000 tested, about 20% had one in any assay.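 For each line, cells grew in 96-well plates with the test compound present at a single concentration for 48 hours.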 Activity calls are given as the source filed them. How the source made its calls: active means growth percent below 10; inactive means the rest.
Columns and labels:
Experiment in all cases: NCI-60 one-dose screen, 48 h (100 = growth as untreated, 0 = no growth, -100 = all killed)
Conditions in all cases: 10 µM unless noted
HCT-15 colon = test system: HCT-15 colon
HT29 colon = test system: HT29 colon
SNB-75 CNS = test system: SNB-75 CNS
SNB-19 CNS = test system: SNB-19 CNS
U251 CNS = test system: U251 CNS
PC-3 prostate = test system: PC-3 prostate
SK-MEL-5 melanoma = test system: SK-MEL-5 melanoma
UACC-62 melanoma = test system: UACC-62 melanoma
LOX IMVI melanoma = test system: LOX IMVI melanoma
SK-MEL-28 melanoma = test system: SK-MEL-28 melanoma

Measured: growth

O=C(Nc1nc2ccc(C(F)(F)F)cc2s1)c1cc(Cl)ccc1O
inactive: SNB-75 CNS 16.8% | SNB-19 CNS 20.5% | UACC-62 melanoma 13.3% | SK-MEL-28 melanoma 26.6%
active: HCT-15 colon 7.56% | HT29 colon -18% | U251 CNS 8.44% | PC-3 prostate 7.15% | SK-MEL-5 melanoma -46.1% | LOX IMVI melanoma 5.71%

C=CCn1c(SCC(=O)Nc2ccc(C(=O)/C=C/c3ccc(Cl)cc3)cc2)nnc1-c1cc(OC)c(OC)c(OC)c1
inactive: HCT-15 colon 89.7% | HT29 colon 97.4% | SNB-75 CNS 86.2% | SNB-19 CNS 85.3% | U251 CNS 90.7% | PC-3 prostate 75.2% | SK-MEL-5 melanoma 63.5% | UACC-62 melanoma 70.4% | LOX IMVI melanoma 91.8% | SK-MEL-28 melanoma 106%

NC(=O)c1ccc2nc3c(n2c1)C(=O)C(=O)c1ccccc1-3
active: HCT-15 colon -63.4% | HT29 colon -7.62% | SNB-75 CNS -95% | SNB-19 CNS -97.5% | U251 CNS -98.6% | PC-3 prostate -48.3% | SK-MEL-5 melanoma -100% | UACC-62 melanoma -94.1% | LOX IMVI melanoma -78.4% | SK-MEL-28 melanoma -82.2%

Cc1ccc(-c2nc(C#N)c(S(=O)(=O)N(C)CCO)o2)cc1
inactive: HCT-15 colon 37.6% | HT29 colon 28.1% | SNB-75 CNS 101% | SNB-19 CNS 86.5% | U251 CNS 83.7% | PC-3 prostate 99.8% | SK-MEL-5 melanoma 71.4% | UACC-62 melanoma 62.4% | LOX IMVI melanoma 41.9% | SK-MEL-28 melanoma 82%

COc1ccc(C(=S)c2cc(OC)c(OC)c(OC)c2)cc1OC(=O)CCl
active: U251 CNS 4.79% | SK-MEL-5 melanoma -29.7%
inactive: HCT-15 colon 14.3% | HT29 colon 24% | SNB-75 CNS 53.8% | SNB-19 CNS 31.4% | PC-3 prostate 14.1% | UACC-62 melanoma 47.9% | LOX IMVI melanoma 19.6% | SK-MEL-28 melanoma 67.8%

CCOC(=O)c1c(C)nc2c(c1N)/C(=C/c1ccccn1)C(=O)N2Cc1ccccc1
inactive: SNB-75 CNS 68.6% | SK-MEL-5 melanoma 41.2%
active: HCT-15 colon -58.9% | HT29 colon -18.6% | SNB-19 CNS 0.719% | U251 CNS -87.4% | PC-3 prostate 2.04% | UACC-62 melanoma 4.68% | LOX IMVI melanoma -88.4% | SK-MEL-28 melanoma -2.42%

Cc1nccc2c3ccc(OCc4cn(-c5ccc(Br)cc5)nn4)cc3n(CC(C)C)c12
active: HT29 colon 4.32%
inactive: HCT-15 colon 36.4% | SNB-75 CNS 89.5% | SNB-19 CNS 59.6% | U251 CNS 36.9% | PC-3 prostate 30.7% | SK-MEL-5 melanoma 13.1% | UACC-62 melanoma 38.4% | LOX IMVI melanoma 52.2% | SK-MEL-28 melanoma 67.2%

COC(=O)c1ccc2c(c1)n(Cc1ccc3ccccc3c1)c[n+]2Cc1ccc2ccccc2c1
active: SK-MEL-5 melanoma 4.24% | UACC-62 melanoma -15.9%
inactive: HCT-15 colon 98.6% | HT29 colon 10.1% | SNB-75 CNS 60.1% | SNB-19 CNS 33.1% | U251 CNS 32.9% | PC-3 prostate 29.6% | LOX IMVI melanoma 23.9% | SK-MEL-28 melanoma 21.6%

COc1ccc2oc(=O)cc(-c3c(C#N)c(N)n4nc(N)c(C#N)c4c3C#N)c2c1
inactive: HCT-15 colon 102% | HT29 colon 90.7% | SNB-75 CNS 116% | SNB-19 CNS 112% | U251 CNS 101% | PC-3 prostate 104% | SK-MEL-5 melanoma 99% | UACC-62 melanoma 107% | LOX IMVI melanoma 95% | SK-MEL-28 melanoma 107%

CC(C)(C)c1ccc(O)c(Cc2cc(C(C)(C)C)ccc2O)c1
inactive: HCT-15 colon 101% | HT29 colon 98.7% | SNB-75 CNS 89.2% | SNB-19 CNS 101% | U251 CNS 90.2% | PC-3 prostate 12.5% | SK-MEL-5 melanoma 99% | UACC-62 melanoma 87.8% | LOX IMVI melanoma 99.1% | SK-MEL-28 melanoma 104%

N#CC1C(c2ccc(Cl)cc2)=Nc2c(c(-c3ccccc3)nn2-c2ccccc2)C12C(=O)Nc1ccc(Cl)cc12 (stereo not given)
inactive: HCT-15 colon 20.5% | HT29 colon 22.5% | SNB-75 CNS 45.8% | SNB-19 CNS 24.1% | U251 CNS 18.6% | PC-3 prostate 11.8% | SK-MEL-5 melanoma 46.5% | UACC-62 melanoma 48.2% | LOX IMVI melanoma 43.9% | SK-MEL-28 melanoma 52%

Oc1ccc(CNNc2ccnc3c(O)cccc23)c2cccnc12
inactive: HCT-15 colon 23.9% | HT29 colon 73.8% | SNB-75 CNS 54.9% | SNB-19 CNS 29.7% | U251 CNS 25.8% | PC-3 prostate 29.7% | UACC-62 melanoma 24.6% | LOX IMVI melanoma 16.4% | SK-MEL-28 melanoma 49.7%
active: SK-MEL-5 melanoma -20.2%

COc1ccc(-c2cc(-c3nnc(SCC(=O)Nc4ccc(/C(C)=N\O)cc4)n3-c3ccccc3)c3cc(OC)ccc3n2)cc1
inactive: HCT-15 colon 70% | HT29 colon 79.8% | SNB-75 CNS 80.3% | SNB-19 CNS 77.9% | U251 CNS 78.1% | PC-3 prostate 61.1% | SK-MEL-5 melanoma 83.8% | UACC-62 melanoma 49% | SK-MEL-28 melanoma 95.4%
active: LOX IMVI melanoma -36.4%

COc1cc(C(=O)Nc2cc(O)c(C/C=C(\C)CCC=C(C)C)c(O)c2)cc2c1O[C@]1(C)CC[C@@H](O)C(C)(C)[C@H]1C2
active: HCT-15 colon 1.55% | HT29 colon -25.5% | U251 CNS 6.63% | SK-MEL-5 melanoma -39.6% | UACC-62 melanoma 0.641% | LOX IMVI melanoma -33.8%
inactive: SNB-75 CNS 20.2% | SNB-19 CNS 32.2% | PC-3 prostate 18.1% | SK-MEL-28 melanoma 25.8%

COc1ccc(C(=O)c2cc(OC)c(OC)c(OC)c2)cc1OC(=O)C(Cl)(Cl)Cl
active: HCT-15 colon 8.84% | U251 CNS 5.44% | SK-MEL-5 melanoma -24.1%
inactive: HT29 colon 13.4% | SNB-75 CNS 58% | SNB-19 CNS 23.5% | PC-3 prostate 10.2% | UACC-62 melanoma 39.8% | LOX IMVI melanoma 15.1% | SK-MEL-28 melanoma 51.6%

CCCn1c2cc(OCc3cn(-c4ccc(Br)cc4)nn3)ccc2c2ccnc(C)c21
inactive: HCT-15 colon 73.5% | HT29 colon 57.9% | SNB-19 CNS 53.8% | U251 CNS 33.8% | PC-3 prostate 74.5% | SK-MEL-5 melanoma 76.8% | UACC-62 melanoma 38.8% | LOX IMVI melanoma 72.7% | SK-MEL-28 melanoma 80.3%
active: SNB-75 CNS -1.81%

N#Cc1c(NC(=O)c2cccs2)[n+]([O-])c2cc(C(F)(F)F)ccc2[n+]1[O-]
inactive: HCT-15 colon 117% | HT29 colon 107% | SNB-75 CNS 92.6% | SNB-19 CNS 106% | U251 CNS 104% | PC-3 prostate 65.1% | SK-MEL-5 melanoma 58% | UACC-62 melanoma 96.8% | LOX IMVI melanoma 94.7% | SK-MEL-28 melanoma 120%

COc1cc2nc3c(=O)n(-c4ccc(C#N)cc4)cnn3c(=O)c2cc1OC
inactive: HCT-15 colon 100% | HT29 colon 100% | SNB-75 CNS 73.9% | SNB-19 CNS 97.7% | U251 CNS 102% | PC-3 prostate 98.3% | SK-MEL-5 melanoma 96.1% | UACC-62 melanoma 95.1% | LOX IMVI melanoma 95.4% | SK-MEL-28 melanoma 99.8%

COc1cc2c(Nc3ccc(NC(=O)Nc4ccc(Cl)c(C(F)(F)F)c4)c(Cl)c3)ncnc2cc1OCCCN1CCN(C)CC1
inactive: HCT-15 colon 86.7% | SNB-75 CNS 31.3% | SK-MEL-28 melanoma 36.1%
active: HT29 colon 1.14% | SNB-19 CNS -79% | U251 CNS -89.5% | PC-3 prostate -25.3% | SK-MEL-5 melanoma -44.6% | UACC-62 melanoma 0.23% | LOX IMVI melanoma -88.3%

COc1ccc(C(=O)c2cc(OC)c(C)c(OC)c2)cc1OC(=O)CCl
inactive: HCT-15 colon 12.4% | HT29 colon 55.6% | SNB-75 CNS 38.1% | SNB-19 CNS 28.4% | U251 CNS 17.1% | PC-3 prostate 13.4% | UACC-62 melanoma 38% | LOX IMVI melanoma 21.8% | SK-MEL-28 melanoma 49.5%
active: SK-MEL-5 melanoma 9.8%

COc1cc(-c2csc(NC(=O)Nc3ccc(Cl)cc3)n2)cc(OC)c1OC
active: PC-3 prostate 3.63% | SK-MEL-5 melanoma -37.8% | UACC-62 melanoma -7.54%
inactive: HCT-15 colon 20.1% | HT29 colon 36.1% | SNB-75 CNS 36.5% | SNB-19 CNS 24.3% | U251 CNS 25.4% | LOX IMVI melanoma 24.7% | SK-MEL-28 melanoma 41.1%

S=C(Nc1ccc(Cl)cc1)c1ccccn1
inactive: HCT-15 colon 98.1% | HT29 colon 94.1% | SNB-75 CNS 79.7% | SNB-19 CNS 92.2% | U251 CNS 88.6% | PC-3 prostate 85.6% | SK-MEL-5 melanoma 94.1% | UACC-62 melanoma 82.5% | LOX IMVI melanoma 88.4% | SK-MEL-28 melanoma 107%

C=C1C(=O)O[C@H]2[C@H]1CC/C(COC(=O)NCc1nc3ccccc3[nH]1)=C\CC[C@@]1(C)O[C@@H]21
inactive: HCT-15 colon 103% | HT29 colon 63.8% | SNB-75 CNS 91.9% | SNB-19 CNS 98.6% | U251 CNS 92.9% | PC-3 prostate 85.6% | SK-MEL-5 melanoma 97% | UACC-62 melanoma 80% | LOX IMVI melanoma 75.9% | SK-MEL-28 melanoma 73.1%

C=C1C(=O)O[C@H]2[C@H]1CC/C(COC(=O)CCC(=O)OC/C1=C/CC[C@@]3(C)O[C@H]3[C@H]3OC(=O)C(=C)[C@@H]3CC1)=C\CC[C@@]1(C)O[C@@H]21
inactive: HT29 colon 27.2% | SNB-75 CNS 76.5% | SNB-19 CNS 94.3% | U251 CNS 72.9% | PC-3 prostate 60% | SK-MEL-5 melanoma 61.4% | UACC-62 melanoma 13.2% | LOX IMVI melanoma 26.2%
active: HCT-15 colon 0.631% | SK-MEL-28 melanoma 4.61%

O=c1nc(-c2ccccc2)c2cc(-c3ccc(N4CCCC4)nc3)ccc2[nH]1
inactive: HCT-15 colon 44% | HT29 colon 30.7% | SNB-75 CNS 66.1% | SNB-19 CNS 66.4% | U251 CNS 67.5% | PC-3 prostate 65.7% | SK-MEL-5 melanoma 40.4% | UACC-62 melanoma 57.2% | LOX IMVI melanoma 57.2% | SK-MEL-28 melanoma 82.3%

[2H]c1nc(Nc2ncc3cc(C(=O)N(C)C)n(C4CCCC4)c3n2)c([2H])c([2H])c1N1C([2H])([2H])C([2H])([2H])NC([2H])([2H])C1([2H])[2H]
inactive: HCT-15 colon 79.9% | HT29 colon 27.6% | SNB-75 CNS 69.7% | SNB-19 CNS 61.5% | U251 CNS 56.1% | PC-3 prostate 54.6% | SK-MEL-5 melanoma 72.3% | UACC-62 melanoma 64.6% | LOX IMVI melanoma 40.2% | SK-MEL-28 melanoma 84.2%

From PubChem BioAssay (NCI)
